Structures are written as SMILES.

Assay [1] addresses Platelet-derived growth factor receptor beta (Homo sapiens) (UniProt P09619). To be noted: at 1 µM.
Assay [2] addresses Tyrosine-protein kinase FRK (Homo sapiens) (UniProt P42685). To be noted: at 0.1 µM.
The target is the same in assay [3]. To be noted: at 1 µM.
For assay [4], the target named is Protein-tyrosine kinase 2-beta (Homo sapiens) (UniProt Q14289). Particulars: at 0.1 µM.
Assay [5] has the same target. Particulars: at 1 µM.
Assay [6] addresses Proto-oncogene tyrosine-protein kinase receptor Ret (Homo sapiens) (UniProt P07949). To be noted: at 0.1 µM.
Assay [7] has the same target. To be noted: at 1 µM.
Assay [8] concerns Proto-oncogene tyrosine-protein kinase receptor Ret (Homo sapiens), P07949 [V804L]. Particulars: at 0.1 µM.
For assay [9] the test system is unchanged. To be noted: at 1 µM.
The test system of assay [10] is Proto-oncogene tyrosine-protein kinase receptor Ret (Homo sapiens), P07949 [Y791F]. Particulars: at 0.1 µM.
Proto-oncogene tyrosine-protein kinase receptor Ret (Homo sapiens), P07949 [Y791F], sequence (P07949 whole entry Y791F): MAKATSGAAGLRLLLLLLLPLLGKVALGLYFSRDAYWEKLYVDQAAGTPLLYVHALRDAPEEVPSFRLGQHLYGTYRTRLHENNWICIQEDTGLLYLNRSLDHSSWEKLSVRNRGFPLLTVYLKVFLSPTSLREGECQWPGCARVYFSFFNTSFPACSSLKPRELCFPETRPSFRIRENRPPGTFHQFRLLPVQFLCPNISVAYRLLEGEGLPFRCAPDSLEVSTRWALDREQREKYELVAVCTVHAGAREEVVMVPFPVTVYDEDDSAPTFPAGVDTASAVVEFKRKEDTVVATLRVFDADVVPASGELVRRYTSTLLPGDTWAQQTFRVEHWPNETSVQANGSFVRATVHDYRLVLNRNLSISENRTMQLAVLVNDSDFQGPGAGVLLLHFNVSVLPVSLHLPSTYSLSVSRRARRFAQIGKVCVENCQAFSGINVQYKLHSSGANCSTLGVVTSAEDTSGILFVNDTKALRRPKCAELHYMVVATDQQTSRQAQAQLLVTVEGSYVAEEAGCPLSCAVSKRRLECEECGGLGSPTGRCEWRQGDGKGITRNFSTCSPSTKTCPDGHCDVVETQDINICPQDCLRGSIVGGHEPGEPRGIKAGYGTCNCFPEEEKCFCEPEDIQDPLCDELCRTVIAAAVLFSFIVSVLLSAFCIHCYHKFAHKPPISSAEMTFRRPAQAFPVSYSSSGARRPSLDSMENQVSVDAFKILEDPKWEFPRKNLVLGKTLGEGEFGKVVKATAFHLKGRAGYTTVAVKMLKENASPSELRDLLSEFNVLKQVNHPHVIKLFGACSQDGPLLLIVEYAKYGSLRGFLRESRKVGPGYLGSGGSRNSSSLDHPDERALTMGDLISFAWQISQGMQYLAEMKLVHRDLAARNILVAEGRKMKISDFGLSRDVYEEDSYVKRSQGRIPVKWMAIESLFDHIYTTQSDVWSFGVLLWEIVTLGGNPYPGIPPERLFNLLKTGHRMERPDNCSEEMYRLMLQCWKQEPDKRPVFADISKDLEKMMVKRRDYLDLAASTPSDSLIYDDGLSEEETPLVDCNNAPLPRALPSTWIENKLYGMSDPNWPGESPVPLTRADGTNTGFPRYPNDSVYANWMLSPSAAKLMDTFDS

Tyrosine-protein kinase FRK (Homo sapiens), sequence (P42685 whole entry): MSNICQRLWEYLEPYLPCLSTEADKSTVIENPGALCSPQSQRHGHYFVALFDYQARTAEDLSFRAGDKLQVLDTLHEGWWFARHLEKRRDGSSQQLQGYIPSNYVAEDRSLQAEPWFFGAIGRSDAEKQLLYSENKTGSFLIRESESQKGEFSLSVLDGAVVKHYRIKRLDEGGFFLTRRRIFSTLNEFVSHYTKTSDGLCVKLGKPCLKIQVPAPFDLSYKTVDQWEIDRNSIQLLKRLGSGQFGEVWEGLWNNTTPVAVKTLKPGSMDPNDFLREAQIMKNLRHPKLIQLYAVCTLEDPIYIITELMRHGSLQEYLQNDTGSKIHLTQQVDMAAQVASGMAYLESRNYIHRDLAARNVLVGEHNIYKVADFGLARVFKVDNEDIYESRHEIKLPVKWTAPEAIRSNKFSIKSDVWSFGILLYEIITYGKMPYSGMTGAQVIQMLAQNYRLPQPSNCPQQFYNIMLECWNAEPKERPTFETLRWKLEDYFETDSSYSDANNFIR
Protein-tyrosine kinase 2-beta (Homo sapiens), sequence (Q14289 whole entry, looked up): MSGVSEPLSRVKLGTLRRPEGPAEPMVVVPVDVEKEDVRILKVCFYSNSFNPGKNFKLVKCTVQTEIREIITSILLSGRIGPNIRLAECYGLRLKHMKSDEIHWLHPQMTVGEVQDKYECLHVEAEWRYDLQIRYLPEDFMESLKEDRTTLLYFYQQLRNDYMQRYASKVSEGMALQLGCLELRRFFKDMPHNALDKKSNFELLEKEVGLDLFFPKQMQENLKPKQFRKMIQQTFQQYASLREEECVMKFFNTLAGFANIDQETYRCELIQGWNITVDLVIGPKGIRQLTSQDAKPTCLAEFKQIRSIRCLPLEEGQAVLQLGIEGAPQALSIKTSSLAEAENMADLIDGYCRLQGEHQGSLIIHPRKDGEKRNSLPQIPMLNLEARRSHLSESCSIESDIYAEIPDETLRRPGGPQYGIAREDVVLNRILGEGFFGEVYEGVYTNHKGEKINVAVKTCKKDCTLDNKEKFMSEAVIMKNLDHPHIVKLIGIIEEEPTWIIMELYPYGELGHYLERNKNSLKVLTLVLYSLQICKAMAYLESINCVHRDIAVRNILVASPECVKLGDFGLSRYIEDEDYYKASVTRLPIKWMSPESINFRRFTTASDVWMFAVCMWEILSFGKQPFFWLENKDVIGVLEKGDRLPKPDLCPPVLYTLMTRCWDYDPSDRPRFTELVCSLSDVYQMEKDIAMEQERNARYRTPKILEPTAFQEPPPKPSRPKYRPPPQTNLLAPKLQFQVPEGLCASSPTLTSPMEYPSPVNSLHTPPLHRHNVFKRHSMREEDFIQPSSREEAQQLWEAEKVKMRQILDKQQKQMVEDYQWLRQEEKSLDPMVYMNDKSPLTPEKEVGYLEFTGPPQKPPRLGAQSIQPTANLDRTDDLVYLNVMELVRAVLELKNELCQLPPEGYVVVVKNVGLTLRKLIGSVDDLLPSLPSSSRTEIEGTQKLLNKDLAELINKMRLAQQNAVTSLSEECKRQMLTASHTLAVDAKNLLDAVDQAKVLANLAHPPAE
Proto-oncogene tyrosine-protein kinase receptor Ret (Homo sapiens), P07949 [V804L], sequence (P07949 whole entry V804L): as the sequence (P07949 whole entry Y791F) above, with F791Y, V804L counted along it
Proto-oncogene tyrosine-protein kinase receptor Ret (Homo sapiens), sequence (P07949 whole entry): as the sequence (P07949 whole entry Y791F) above, with F791Y counted along it
Platelet-derived growth factor receptor beta (Homo sapiens), sequence (P09619 whole entry): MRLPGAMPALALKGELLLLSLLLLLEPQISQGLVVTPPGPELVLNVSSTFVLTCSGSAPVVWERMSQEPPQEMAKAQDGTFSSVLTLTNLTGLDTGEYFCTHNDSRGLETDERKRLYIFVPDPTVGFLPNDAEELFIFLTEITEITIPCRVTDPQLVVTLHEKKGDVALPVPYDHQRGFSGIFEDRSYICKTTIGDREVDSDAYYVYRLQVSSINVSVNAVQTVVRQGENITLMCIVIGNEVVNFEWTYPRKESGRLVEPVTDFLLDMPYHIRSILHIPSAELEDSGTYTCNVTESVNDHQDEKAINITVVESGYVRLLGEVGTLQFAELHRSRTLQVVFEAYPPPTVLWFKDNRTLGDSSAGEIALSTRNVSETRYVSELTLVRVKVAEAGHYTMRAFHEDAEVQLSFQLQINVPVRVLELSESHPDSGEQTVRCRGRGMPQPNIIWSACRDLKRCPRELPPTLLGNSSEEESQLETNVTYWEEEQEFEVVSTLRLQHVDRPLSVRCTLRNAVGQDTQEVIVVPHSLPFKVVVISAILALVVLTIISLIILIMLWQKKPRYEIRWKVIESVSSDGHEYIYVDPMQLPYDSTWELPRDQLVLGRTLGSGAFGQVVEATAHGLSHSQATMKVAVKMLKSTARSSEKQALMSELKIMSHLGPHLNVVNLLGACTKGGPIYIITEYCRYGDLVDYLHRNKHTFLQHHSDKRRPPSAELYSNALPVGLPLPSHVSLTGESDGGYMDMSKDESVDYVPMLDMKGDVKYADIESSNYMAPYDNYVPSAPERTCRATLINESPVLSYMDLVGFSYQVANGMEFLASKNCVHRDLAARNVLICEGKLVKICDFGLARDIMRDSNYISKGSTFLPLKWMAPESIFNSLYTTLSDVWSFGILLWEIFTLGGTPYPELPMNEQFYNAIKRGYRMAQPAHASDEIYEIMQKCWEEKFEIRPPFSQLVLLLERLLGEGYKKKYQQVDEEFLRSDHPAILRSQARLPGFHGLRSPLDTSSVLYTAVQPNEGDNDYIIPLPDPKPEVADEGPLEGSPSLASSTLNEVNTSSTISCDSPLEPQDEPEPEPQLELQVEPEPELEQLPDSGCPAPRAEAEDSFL

On to `OCc1ccc(-c2nc(-c3ccccn3)c(-c3ccc4c(c3)OCO4)[nH]2)cc1`, for which the inhibition (in general, the relative decrease from the control value, in per cent) was found to be 11% in assay [1]; 2.25% in assay [2]; 2.05% in assay [3]; 12% in assay [4]; 13.1% in [5]; 4.72% in assay [6]. Further, the inhibition in assay [7] worked out at 4.99%; in assay [8], 4.41%; in [9] it was 1.05%; in assay [10], 12.3%.
Take `Nc1nccc(C#Cc2cncnc2Nc2ccc(OCc3cccc(F)c3)c(Cl)c2)n1`: the inhibition in assay [1] amounted to 11.6%; in assay [2], 2.59%; in assay [3] it was 0.85%; in [4] it was 8.24%; in assay [5] it was 14.2%; in assay [6], 1.17%. The inhibition came out at 5.76% in assay [7], 10.1% in [8], 15% in assay [9] and 4.88% in assay [10].
For `CN(C)C(=O)O[C@H]1CN[C@H](C#Cc2cc3ncnc(Nc4ccc(OCc5cccc(F)c5)c(Cl)c4)c3s2)C1`, the inhibition turned out to be 6.43% in assay [1]; 1.37% in assay [2]; 1.4% in [3]; 6.18% in [4]; 3.98% in assay [5]; 4.97% in [6]. Besides, the inhibition in assay [7] was found to be 19.5%; in assay [8], 3.2%; in [9], 4.12%; in assay [10] it was 3.68%.
For the compound `NC(=O)c1cccc(Nc2nccc(Nc3cccc(F)c3)n2)c1`, the inhibition in [1] is 54.2%; in [2] it was 1.18%; in [3], 11.8%; in assay [4], 1.12%; in assay [5], 25.4%; in assay [6], -0.62%. For the same compound, the inhibition in assay [7] amounted to 26.8%; in [8], 1.12%; in [9] it was 13.8%; in assay [10], 3.72%.
As to `CN(c1ccc(NC(=O)Nc2ccc(OC(F)(F)F)cc2)cc1)c1ccnc(Nc2cccc(S(N)(=O)=O)c2)n1`, the inhibition was 82.1% in assay [1]; 5.62% in assay [2]; 40.9% in [3]; 5.52% in assay [4]; 59% in assay [5]; 79.8% in assay [6]. In addition, the inhibition amounted to 72% in assay [7], 53.8% in assay [8], 86.4% in assay [9] and 67.4% in assay [10].
Consider `CCOc1nccc2c1nc(-c1nonc1N)n2CC`, for which the inhibition in assay [1] was 20.2%; in assay [2] it was 1.66%; in assay [3] it was -0.64%; in assay [4], 5.11%; in assay [5], 7.29%; in [6] it was 5.47%. Also, the inhibition was found to be 12.3% in assay [7], 8.5% in assay [8], 20.2% in [9] and 9.76% in assay [10].
For the compound `NS(=O)(=O)c1ccc(N/N=C2\C(=O)Nc3ccc(Cl)cc32)cc1`, the inhibition is 36.7% in assay [1]; 1.76% in assay [2]; 1.45% in assay [3]; 6.41% in assay [4]; 14% in [5]; -0.09% in [6]. In addition, the inhibition in assay [7] stood at 14.5%; in assay [8], 8.27%; in [9], 41.6%; in assay [10] it was 2.06%.
Consider `Cc1ccc(C(=O)NC2CC2)cc1-c1ccc2[nH]ncc2c1`, for which the inhibition was 6.94% in assay [1]; -2.56% in assay [2]; -4.36% in [3]; -4.62% in [4]; -8.03% in assay [5]; -2.17% in assay [6]. Besides, the inhibition in assay [7] is -0.48%; in assay [8] it was -1.65%; in assay [9], 0.72%; in assay [10], -3.09%.
`Cc1ccc(Nc2ccnc(Nc3cccc(C(N)=O)c3)n2)cc1O`: the inhibition came to 79.7% in assay [1]; 48.6% in assay [2]; 87.6% in [3]; 9.71% in assay [4]; 47.8% in assay [5]; 73.5% in assay [6]. The inhibition in assay [7] was determined as 85.7%; in assay [8] it was 11.7%; in assay [9], 49.7%; in assay [10] it was 74.6%.
On to `C[C@@H](Oc1cc(-n2cnc3ccc(OCC4CCN(C)CC4)cc32)sc1C(N)=O)c1ccccc1C(F)(F)F`, for which the inhibition in assay [1] is 81.5%; in assay [2], -0.4%; in assay [3], 0.5%; in assay [4], -2.32%; in assay [5] it was 6.22%; in assay [6], 2.63%. The inhibition in assay [7] stood at 11.6%; in assay [8] it was 2.09%; in assay [9], 18.5%; in assay [10], 1.2%.
For `CCn1c(-c2nonc2N)nc2c(C#CC(C)(C)O)nc(OCCNC)cc21`, the inhibition in [1] came out at 24.2%; in assay [2], 3.46%; in [3], 3.09%; in [4], 8.7%; in assay [5], 10.6%; in [6], 8.91%. Further, the inhibition was 23.6% in assay [7], 2.4% in assay [8], 4.07% in assay [9] and 7.43% in assay [10].
`Cc1ccc2c(-c3ccnc(Nc4cccc(C(F)(F)F)c4)n3)c(-c3ccccc3)nn2n1`: the inhibition is 85.2% in assay [1]; 5% in assay [2]; 30.1% in assay [3]; 16.5% in [4]; 59.5% in assay [5]; 15.4% in assay [6]. For the same compound, the inhibition in assay [7] was 51%; in assay [8] it was 2.52%; in assay [9] it was 3.3%; in [10], 6.2%.
`COc1cc2ncn(-c3cc(OCc4ccccc4S(C)(=O)=O)c(C#N)s3)c2cc1OC`: the inhibition in assay [1] came to 78.1%; in assay [2] it was 3.38%; in [3], 4.36%; in [4], 12%; in assay [5] it was 25.6%; in [6], 18.2%. In addition, the inhibition in assay [7] is 63.7%; in assay [8], 11.3%; in assay [9], 53.6%; in assay [10] it was 23.2%.
`COC(=O)Nc1nc2cc(Oc3ccc(NC(=O)Nc4cccc(Br)c4)cc3)ccc2[nH]1`: the inhibition in assay [1] stood at 35.9%; in [2], 2.82%; in [3] it was 1.12%; in assay [4], 5.36%; in assay [5] it was 9.53%; in assay [6], 69.7%. The inhibition in assay [7] was determined as 80.6%; in assay [8], 37.5%; in assay [9], 66.5%; in [10] it was 66.4%.
On to `CCn1c(-c2nonc2N)nc2ccc(F)cc21`, for which the inhibition in assay [1] was 4.28%; in [2], 2.61%; in [3], 1.89%; in assay [6] it was 6.24%; in assay [7], 5.07%; in assay [8], 3.33%. In addition, the inhibition in assay [9] is 15.8%; in [10], 6.33%.
`N#Cc1c(NC(=O)c2ccccc2F)sc2c1CCCC2`: the inhibition in [1] was 3.62%; in assay [2], -0.85%; in [3], -1.09%; in assay [5], -8.67%; in assay [6], -2%; in assay [7] it was 3.21%. Moreover, the inhibition in assay [8] is 0.24%; in [9], 2.29%; in assay [10], -0.3%.
In the case of `CC(C)c1ccc(Nc2nccc(-c3cnn4ncccc34)n2)cc1`, the inhibition worked out at 40.8% in assay [1]; 0.49% in assay [2]; 1.12% in assay [3]; 12% in [4]; 45.8% in assay [5]; 6.8% in [6]. Further, the inhibition in assay [7] turned out to be 14.4%; in assay [8], 4.06%; in assay [9] it was 10.1%; in assay [10] it was 5.09%.
